Reference: PubChem BioAssay AID1159580 (chemical genetic matrix, 2015)
Screen size: about 5,500 compounds; about 2,000 (36%) were called active. Another 18% or so got no clear call; they are omitted. No stated cut-off is given here; in the data, active means normalized growth mostly below about 0.91 (no sharp cut-off); inconclusive means no clear call, values can overlap the other calls; inactive means mostly above about 0.92. The list shows a part of the results.

Experiment: chemical genetic growth profiling, strain panel (AID 1159580);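 further: tested at 20 µM; growth read once vehicle control cultures reached saturation at 30 °C; 1 = growth at the plate median or of vehicle wells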
Conditions: growth OD

Measured: normalized growth

COc1ccc([C@@H]2CC(=O)c3c(O)cc(O)cc3O2)cc1O
inactive: S. cerevisiae deletion strains, locus YJR043C, strain POL32, stronger effect = lower value 0.966 | S. cerevisiae deletion strains, locus YJR066W, strain TOR1, stronger effect = lower value 0.95 | S. cerevisiae deletion strains, locus YJR075W, strain HOC1, stronger effect = lower value 1.03 | S. cerevisiae deletion strains, locus YKL009W, strain mrt4, stronger effect = lower value 1.01 | S. cerevisiae deletion strains, locus YKL068W, stronger effect = lower value 0.998 | S. cerevisiae deletion strains, locus YKL085W, strain MDH1 (second series), stronger effect = lower value 0.99 | S. cerevisiae deletion strains, locus YKL085W, strain MDH1, stronger effect = lower value 0.99 | S. cerevisiae deletion strains, locus YKL160W, strain elf1, stronger effect = lower value 0.954 | S. cerevisiae deletion strains, locus YKR001C, strain vps1, stronger effect = lower value 1 | S. cerevisiae deletion strains, locus YKR026C, strain gcn3, stronger effect = lower value 0.982 | S. cerevisiae deletion strains, locus YKR091W, strain srl3, stronger effect = lower value 0.973 | S. cerevisiae deletion strains, locus YLL001W, strain dnm1, stronger effect = lower value 0.947 | S. cerevisiae deletion strains, locus YLL026W, stronger effect = lower value 0.993 | S. cerevisiae deletion strains, locus YLL041C, strain sdh2, stronger effect = lower value 0.982 | S. cerevisiae deletion strains, locus YLR027C, strain aat2, stronger effect = lower value 1 | S. cerevisiae deletion strains, locus YLR039C, strain RIC1, stronger effect = lower value 1.06 | S. cerevisiae deletion strains, locus YLR058C, strain SHM2, stronger effect = lower value 1.01 | S. cerevisiae deletion strains, locus YLR102C, strain apc9, stronger effect = lower value 1.01 | S. cerevisiae deletion strains, locus YLR113W, strain HOG1, stronger effect = lower value 1.02 | S. cerevisiae deletion strains, locus YLR221C, strain rsa3, stronger effect = lower value 0.959 | S. cerevisiae deletion strains, locus YLR258W, strain gsy2, stronger effect = lower value 0.977 | S. cerevisiae deletion strains, locus YLR262C, strain YPT6 (second series), stronger effect = lower value 0.972 | S. cerevisiae deletion strains, locus YLR262C, strain YPT6, stronger effect = lower value 1.03 | S. cerevisiae deletion strains, locus YLR268W, strain sec22, stronger effect = lower value 1.06 | S. cerevisiae deletion strains, locus YLR320W, strain mms22, stronger effect = lower value 0.93 | S. cerevisiae deletion strains, locus YLR330W, strain CHS5, stronger effect = lower value 1.01 | S. cerevisiae deletion strains, locus YLR342W, strain FKS1 (second series), stronger effect = lower value 0.979 | S. cerevisiae deletion strains, locus YLR342W, strain FKS1, stronger effect = lower value 0.976 | S. cerevisiae deletion strains, locus YLR357W, strain rsc2, stronger effect = lower value 0.953 | S. cerevisiae deletion strains, locus YLR370C, strain arc18, stronger effect = lower value 0.97 | S. cerevisiae deletion strains, locus YLR371W, strain rom2, stronger effect = lower value 1.01 | S. cerevisiae deletion strains, locus YLR384C, strain iki3, stronger effect = lower value 0.972 | S. cerevisiae deletion strains, locus YLR418C, strain cdc73, stronger effect = lower value 0.937 | S. cerevisiae deletion strains, locus YML016C, strain PPZ1, stronger effect = lower value 1 | S. cerevisiae deletion strains, locus YML032C, strain rad52, stronger effect = lower value 0.991 | S. cerevisiae deletion strains, locus YML120C, strain ndi1, stronger effect = lower value 0.974 | S. cerevisiae deletion strains, locus YML124C, strain tub3, stronger effect = lower value 1.01 | S. cerevisiae deletion strains, locus YMR058W, strain fet3, stronger effect = lower value 0.969 | S. cerevisiae deletion strains, locus YMR078C, strain ctf18, stronger effect = lower value 1.01 | S. cerevisiae deletion strains, locus YMR125W, strain sto1, stronger effect = lower value 0.96 | S. cerevisiae deletion strains, locus YMR129W, stronger effect = lower value 0.988 | S. cerevisiae deletion strains, locus YMR205C, strain PFK2, stronger effect = lower value 0.952 | S. cerevisiae deletion strains, locus YMR223W, strain ubp8, stronger effect = lower value 0.978 | S. cerevisiae deletion strains, locus YMR231W, strain pep5, stronger effect = lower value 0.98 | S. cerevisiae deletion strains, locus YMR263W, strain SAP30, stronger effect = lower value 1.03 | S. cerevisiae deletion strains, locus YMR307W, strain GAS1, stronger effect = lower value 0.952 | S. cerevisiae deletion strains, locus YNL067W, strain RPL9B, stronger effect = lower value 1.03 | S. cerevisiae deletion strains, locus YNL071W, strain lat1, stronger effect = lower value 0.979 | S. cerevisiae deletion strains, locus YNL183C, strain NPR1, stronger effect = lower value 0.944 | S. cerevisiae deletion strains, locus YNL209W, strain ssb2, stronger effect = lower value 0.986 | S. cerevisiae deletion strains, locus YNL233W, strain BNI4, stronger effect = lower value 1 | S. cerevisiae deletion strains, locus YNL248C, strain rpa49, stronger effect = lower value 0.97 | S. cerevisiae deletion strains, locus YNL250W, strain rad50, stronger effect = lower value 1.02 | S. cerevisiae deletion strains, locus YNL271C, strain bni1, stronger effect = lower value 1.01 | S. cerevisiae deletion strains, locus YNL298W, strain CLA4, stronger effect = lower value 1.02 | S. cerevisiae deletion strains, locus YNL307C, strain MCK1, stronger effect = lower value 1.01 | S. cerevisiae deletion strains, locus YNL322C, strain KRE1 (second series), stronger effect = lower value 0.987 | S. cerevisiae deletion strains, locus YNR049C, strain mso1, stronger effect = lower value 0.973 | S. cerevisiae deletion strains, locus YNR052C, strain pop2, stronger effect = lower value 1.02 | S. cerevisiae deletion strains, locus YOL012C, strain htz1 1.12 | S. cerevisiae deletion strains, locus YOL147C, strain pex11, stronger effect = lower value 0.998 | S. cerevisiae deletion strains, locus YOR001W, strain rrp6, stronger effect = lower value 0.988 | S. cerevisiae deletion strains, locus YOR061W, strain CKA2, stronger effect = lower value 1 | S. cerevisiae deletion strains, locus YOR069W, strain VPS5, stronger effect = lower value 1 | S. cerevisiae deletion strains, locus YOR070C, strain gyp1, stronger effect = lower value 0.975 | S. cerevisiae deletion strains, locus YOR080W, strain dia2, stronger effect = lower value 0.979 | S. cerevisiae deletion strains, locus YOR083W, strain WHI5, stronger effect = lower value 0.934 | S. cerevisiae deletion strains, locus YOR106W, strain vam3, stronger effect = lower value 0.946 | S. cerevisiae deletion strains, locus YOR136W, strain idh2, stronger effect = lower value 1.01 | S. cerevisiae deletion strains, locus YOR144C, strain elg1, stronger effect = lower value 0.999 | S. cerevisiae deletion strains, locus YOR184W, strain ser1, stronger effect = lower value 0.986 | S. cerevisiae deletion strains, locus YOR231W, strain MKK1, stronger effect = lower value 1.02 | S. cerevisiae deletion strains, locus YOR265W, strain rbl2, stronger effect = lower value 0.983 | S. cerevisiae deletion strains, locus YOR270C, strain vph1, stronger effect = lower value 0.933 | S. cerevisiae deletion strains, locus YOR290C, strain snf2, stronger effect = lower value 0.924 | S. cerevisiae deletion strains, locus YOR316C, strain cot1, stronger effect = lower value 1 | S. cerevisiae deletion strains, locus YPL051W, strain arl3, stronger effect = lower value 0.967 | S. cerevisiae deletion strains, locus YPL055C, strain LGE1, stronger effect = lower value 1.02 | S. cerevisiae deletion strains, locus YPL078C, strain atp4, stronger effect = lower value 0.952 | S. cerevisiae deletion strains, locus YPL106C, strain sse1, stronger effect = lower value 0.965 | S. cerevisiae deletion strains, locus YPL240C, strain hsp82, stronger effect = lower value 0.997 | S. cerevisiae deletion strains, locus YPL256C, strain CLN2, stronger effect = lower value 1.03 | S. cerevisiae deletion strains, locus YPR119W, strain clb2, stronger effect = lower value 1.01 | S. cerevisiae deletion strains, locus YPR141C, strain kar3, stronger effect = lower value 1.01 | S. cerevisiae deletion strains, locus YPR163C, strain tif3, stronger effect = lower value 1.01 | S. cerevisiae deletion strains, locus YPR167C, strain met16, stronger effect = lower value 1 | S. cerevisiae deletion strains, strain wtn01, stronger effect = lower value 1.03 | S. cerevisiae strains, strain wild type, stronger effect = lower value 1.01
